ChEMBL document CHEMBL4513216, “Probing the Open Global Health Chemical Diversity Library for Multistage-Active Starting Points for Next-Generation Antimalarials” (ACS Infect Dis, 2020)
About 8,600 (12%) of roughly 69,000 compounds showed an effect of 50% or more. Many of the other results were omitted from the sample, so strong results are more common in it than they were.

system: Plasmodium berghei; assay: Screen against P. berghei liver stage (PbLuc), transformed with Luciferase, at 10uM; format: functional, HepG2; conditions: tested at 10 uM

How did the INHIBITION turn out when `Cc1nc(NC(=O)NCc2cccnc2NCCN(C)C)sc1C` was run?
The INHIBITION was 37.7%.

`CCc1nsc(N2CCN(CC(=O)NCc3cccnc3)CC2)n1` was tested. Which INHIBITION did it give?
Its INHIBITION is 78.1%.

Which INHIBITION does the source give for `COC(=O)c1cc(OCC2CCC2)cc(C(=O)N[C@@H]2CNCC[C@H]2O)c1` here?
The INHIBITION was 11.9%.

Which INHIBITION does the source give for `CC(C)c1cc(C(=O)N2CCCC3(CCNC3)C2)no1` (configuration not stated) here?
The INHIBITION was 40.2%.

How did the INHIBITION turn out when `Cc1c(NC(=O)c2ccc(Br)cc2)c(C(=O)N(C)C)nn1C` was run?
The INHIBITION was 17.6%.

`CN(C)S(=O)(=O)N(Cc1cscn1)c1ccccc1` was tested. Which INHIBITION did it give?
The INHIBITION was 62.4%.

How did the INHIBITION turn out when `CCCN1C(=O)c2ccccc2C1OC` (configuration not stated) was run?
The INHIBITION was 28.7%.

Which INHIBITION does the source give for `CC(C)(C)n1cc(C#N)cc1NC(=O)CCNC(=O)c1ccco1` here?
The INHIBITION was 26.5%.

For `CCc1nc(C2CCCN(C(=O)c3cccc(Cl)c3)C2)no1` (configuration not stated), which INHIBITION is on record?
The INHIBITION was -19.9%.

`O=C1CCCN1Cc1ccc(C(=O)N2CCCC2c2cccs2)cc1` (configuration not stated) was tested. Which INHIBITION did it give?
Its INHIBITION is 4.52%.

How did the INHIBITION turn out when `Cc1ccc(CN2CCCC3(CCN(S(C)(=O)=O)C3)C2)o1` (configuration not stated) was run?
The INHIBITION was 22.7%.

With `Cc1ncsc1CN1CC[C@H]2OCC[C@@]2(C(=O)N2CCOCC2)C1` as the compound, how does the INHIBITION read?
The INHIBITION was 11.4%.

How did the INHIBITION turn out when `COc1cc(N2CCC3(CC(=O)N(Cc4csc(C)n4)C3)C2)ncn1` (configuration not stated) was run?
The INHIBITION was 58.4%.

For `CN1CCc2nc(C3CCN(C(=O)CCC4CCCC4)CC3)ncc2C1`, which INHIBITION is on record?
Its INHIBITION is 85.9%.

How did the INHIBITION turn out when `Cc1nc(C)n(CC2CCCN(CCC(=O)NC3CCCCC3)C2)n1` (configuration not stated) was run?
Its INHIBITION is -4.16%.

With `COc1cccc(-n2nnc(C(=O)N3CCOC(C)C3)c2C)c1` (configuration not stated) as the compound, how does the INHIBITION read?
The INHIBITION was 14.05%.

For `Cc1noc2nc(C3CCN(Cc4cccnc4)CC3)cc(C(F)F)c12`, which INHIBITION is on record?
Its INHIBITION is 48.3%.

`NC(=O)N1CCC2(CC1)CC(=O)N(CC1CCCO1)c1ccccc12` (configuration not stated) was tested. Which INHIBITION did it give?
Its INHIBITION is 54.3%.

Which INHIBITION does the source give for `CCCNC(=O)c1cc(C(C)C)nc(N2CCCCC2)n1` here?
Its INHIBITION is 44.9%.

For `CN(CC(=O)N1CC(C)(C)[C@](O)(C2CC2)C1)Cc1ccncc1`, which INHIBITION is on record?
Its INHIBITION is 41.5%.

How did the INHIBITION turn out when `CN(C)C(=O)N1C[C@@H](C(=O)NCc2ccco2)C[C@H]2OCC[C@H]21` was run?
Its INHIBITION is -28%.

For `CCCN1CCC(c2nc3ccc(NCc4cccnc4)cn3n2)CC1`, which INHIBITION is on record?
Its INHIBITION is 52.1%.

For `Cc1cc(NC(C)Cc2cccs2)n2nccc2n1` (configuration not stated), which INHIBITION is on record?
Its INHIBITION is 42.1%.

How did the INHIBITION turn out when `Cc1cccc(C2CCN(S(=O)(=O)c3cn(C)cn3)CC2)n1` was run?
Its INHIBITION is -41.8%.

`CC(C)c1nc(CN(C)Cc2ncccc2C(=O)O)cs1` was tested. Which INHIBITION did it give?
The INHIBITION was 15.7%.

With `CCc1nc(C2CCCN2Cc2nc(C(C)(C)C)no2)no1` (configuration not stated) as the compound, how does the INHIBITION read?
The INHIBITION was 71.2%.

How did the INHIBITION turn out when `COc1ccc(C2CNCCN2C(=O)c2nccc3ccccc23)cc1` (configuration not stated) was run?
The INHIBITION was 32.3%.

With `COC(=O)CNC(=O)CCc1cc(Cl)cs1` as the compound, how does the INHIBITION read?
Its INHIBITION is 36.3%.

`CC(C)NC(=O)NCCCc1cccc(F)c1` was tested. Which INHIBITION did it give?
Its INHIBITION is 12.2%.

Which INHIBITION does the source give for `N#Cc1ccc(CN2CCOCC2)cc1` here?
The INHIBITION was 40.6%.

How did the INHIBITION turn out when `CN(C)C(=O)N[C@@H]1CN(C2CCOCC2)[C@@H]2CCCO[C@@H]21` was run?
Its INHIBITION is 20.1%.

Which INHIBITION does the source give for `Cc1cc(C)n(CC(=O)N2CCCCC2CCc2cccs2)c(=O)n1` (configuration not stated) here?
Its INHIBITION is 31.2%.

`CSCC[C@@H]1CN2CCC[C@H]2CN1Cc1coc2ccc(Cl)cc2c1=O` was tested. Which INHIBITION did it give?
Its INHIBITION is 7.11%.

`Cc1cnn(CC2CN(c3nnc(C)c(C)c3C#N)CCO2)c1` (configuration not stated) was tested. Which INHIBITION did it give?
The INHIBITION was 15.635%.

With `Cc1nc(C)n(C2CCCN(C(=O)c3ccnc(N(C)C)c3)C2)n1` (configuration not stated) as the compound, how does the INHIBITION read?
The INHIBITION was 14.4%.

Which INHIBITION does the source give for `CNS(=O)(=O)c1ccc(CNC(=O)N(C)C(C)COC)cc1` (configuration not stated) here?
Its INHIBITION is 44.9%.

For `CCn1cc(Cl)c(C(=O)NCCCO)n1`, which INHIBITION is on record?
The INHIBITION was 20.1%.

Which INHIBITION does the source give for `CN(C)C(=O)N1C[C@H]2CN(Cc3cccc(F)c3)C(=O)[C@H]2C1` here?
The INHIBITION was 33%.

How did the INHIBITION turn out when `CCCC1(NC(=O)C(c2ccc(F)cc2)N(C)C)CC1` (configuration not stated) was run?
The INHIBITION was 53.6%.

With `O=C(Cn1c(=O)oc2ccccc21)N1Cc2cncnc2C1` as the compound, how does the INHIBITION read?
Its INHIBITION is 15.4%.

With `Cc1cccc(CN2CCc3onc(CO)c3C2)n1` as the compound, how does the INHIBITION read?
The INHIBITION was 28.5%.

Which INHIBITION does the source give for `CN(Cc1cccnc1)C1CC2(CCN(C(=O)c3ccnnc3)CC2)C1` here?
The INHIBITION was 53.9%.

With `CC(=O)NCCCNCc1c(C)nn(CC(C)C)c1N(C)C` as the compound, how does the INHIBITION read?
Its INHIBITION is 61.1%.

`Cc1cccc(CN2CCc3ncnc(NC4CCC4)c3CC2)n1` was tested. Which INHIBITION did it give?
The INHIBITION was -24.8%.

Which INHIBITION does the source give for `COc1cc2nc(NCc3scnc3C)nc(N)c2cc1OC` here?
The INHIBITION was 45%.

Which INHIBITION does the source give for `CC(C)c1nc2c(n1C)CCN(Cc1nc(-c3ccoc3)no1)C2` here?
Its INHIBITION is 25.6%.

How did the INHIBITION turn out when `Cc1ccc(C2NC(=O)c3cc(C(C)C)sc3N2)cc1` (configuration not stated) was run?
The INHIBITION was -4.92%.

`Cc1nnc(NC(=O)CN2CCOC(Cn3cccn3)C2)s1` (configuration not stated) was tested. Which INHIBITION did it give?
The INHIBITION was 17.4%.

For `CN(CCc1cccs1)CCc1nccs1`, which INHIBITION is on record?
Its INHIBITION is 5.11%.

How did the INHIBITION turn out when `CCN1CCN(CCNC(=O)c2ccn(-c3ccc(F)cc3)n2)CC1` was run?
Its INHIBITION is 60.2%.

Which INHIBITION does the source give for `CCOCc1ccccc1NC(=O)NCC(C)(O)c1cccs1` (configuration not stated) here?
The INHIBITION was 0.734%.

How did the INHIBITION turn out when `O=C(CC1CC1)NC[C@]12COC[C@H]1CN(c1ncccn1)C2` was run?
The INHIBITION was 88%.

`COCc1noc(CCNc2ncnc3c2CCNCC3)n1` was tested. Which INHIBITION did it give?
Its INHIBITION is -58%.

With `COC1COC2(CCN(S(=O)(=O)c3ccc(F)cc3)CC2)C1` (configuration not stated) as the compound, how does the INHIBITION read?
Its INHIBITION is 32.1%.

With `O=C(c1cocn1)N1C[C@@H]2CN(CC3CC3)CCO[C@@H]2C1` as the compound, how does the INHIBITION read?
The INHIBITION was 6.83%.

For `Cc1nc(C(=O)N2CCc3[nH]nc(Nc4ccccc4)c3C2)co1`, which INHIBITION is on record?
Its INHIBITION is 10.9875%.

Which INHIBITION does the source give for `CCN(CCOC)C(=O)c1cc(COc2ccc3c(c2)CCCC3)on1` here?
Its INHIBITION is 25.1%.

With `Cc1cc(C)n(CC2CN(Cc3ccc(C(N)=O)cc3)CCO2)n1` (configuration not stated) as the compound, how does the INHIBITION read?
The INHIBITION was 46.1%.

For `Cc1ncsc1C(=O)N1CC[C@@]2(O)CCN(C(=O)N3CCCC3)C[C@H]2C1`, which INHIBITION is on record?
The INHIBITION was 65.7%.

`Cc1cc(C(=O)N(C)C)c2c(Br)cccc2n1` was tested. Which INHIBITION did it give?
Its INHIBITION is 40.7%.

`Cc1cc(-c2cnc(N3CCCC(C)C3)nc2C(C)C)on1` (configuration not stated) was tested. Which INHIBITION did it give?
The INHIBITION was 26.3%.

Which INHIBITION does the source give for `O=C(c1ccccn1)N1CCc2ncnc(N3CCOCC3)c2CC1` here?
The INHIBITION was -64.5%.

For `Cc1ccc(CNC(=O)Nc2nccs2)cn1`, which INHIBITION is on record?
The INHIBITION was -31.8%.

Which INHIBITION does the source give for `CC(=O)NCCC1CCCCN1C(=O)c1cccc(CCC(C)(C)O)c1` (configuration not stated) here?
Its INHIBITION is 19.7%.

How did the INHIBITION turn out when `O=C(C[C@@H]1COC[C@H]2CN(Cc3cccnc3)C[C@@H]12)N1CCCC1` was run?
Its INHIBITION is -11.6%.

With `Nc1nc2c(c(NCc3ccncc3)n1)CCCC2` as the compound, how does the INHIBITION read?
The INHIBITION was -68.2%.

How did the INHIBITION turn out when `CN(CCc1ccccc1)C(=O)c1cccnc1OCC(F)(F)F` was run?
The INHIBITION was 45.1%.
